# Measured values as given in PMC5540273 (PLoS ONE, 2017).
# What was measured:
# Details in all cases: concentration: 1 μM, replicates: in singlicate; n = 1
# FLT1 = system: FLT1
# FLT3-autoinhibited = system: FLT3-autoinhibited
# FLT3 = system: FLT3
# FLT4 = system: FLT4
# FRK = system: FRK
# FYN = system: FYN
# GAK = system: GAK
# GCN2(Kin.Dom.2,S808G) = system: T1, GCN2(Kin.Dom.2,S808G)
# T1 construct: gene EIF2AK4
# GRK1 = system: GRK1
# GRK2 = system: T2, GRK2
# T2 construct: gene ADRBK1
# GRK3 = system: T3, GRK3
# T3 construct: gene ADRBK2
# GRK4 = system: GRK4
# GRK7 = system: GRK7
# GSK3A = system: GSK3A
# GSK3B = system: GSK3B
# HASPIN = system: T4, HASPIN
# T4 construct: gene GSG2
# HCK = system: HCK
# HIPK1 = system: HIPK1
# HIPK2 = system: HIPK2
# HIPK3 = system: HIPK3
# 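Also: KINOMEscan kinase panel screen.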
structure (smiles),measurement,setting,value
COc1nccc(-c2c(-c3ccc(F)cc3)ncn2CCCN2CCOCC2)n1 [SB-282852],%Inh,FLT1,10%
same,%Inh,FLT3-autoinhibited,4%
same,%Inh,FLT3,0%
same,%Inh,FLT4,0%
same,%Inh,FRK,0%
same,%Inh,FYN,0%
same,%Inh,GAK,0%
same,%Inh,"GCN2(Kin.Dom.2,S808G)",1%
same,%Inh,GRK1,29%
same,%Inh,GRK2,2%
same,%Inh,GRK3,14%
same,%Inh,GRK4,23%
same,%Inh,GRK7,37%
same,%Inh,GSK3A,17%
same,%Inh,GSK3B,10%
same,%Inh,HASPIN,0%
same,%Inh,HCK,0%
same,%Inh,HIPK1,46%
same,%Inh,HIPK2,76%
same,%Inh,HIPK3,0%
CCc1ccc(-c2ccc3c(c2)-c2n[nH]cc2S(=O)(=O)N3C)cc1,%Inh,FLT1,14%
same,%Inh,FLT3-autoinhibited,4%
same,%Inh,FLT3,56%
same,%Inh,FLT4,0%
same,%Inh,FRK,2%
same,%Inh,FYN,14%
same,%Inh,GAK,0%
same,%Inh,"GCN2(Kin.Dom.2,S808G)",24%
same,%Inh,GRK1,6%
same,%Inh,GRK2,0%
same,%Inh,GRK3,0%
same,%Inh,GRK4,0%
same,%Inh,GRK7,0%
same,%Inh,GSK3A,35%
same,%Inh,GSK3B,0%
same,%Inh,HASPIN,4%
same,%Inh,HCK,16%
same,%Inh,HIPK1,0%
same,%Inh,HIPK2,0%
same,%Inh,HIPK3,0%
CC(C)c1ccc(O)cc1Nc1ccnc2ccc(C(F)(F)F)cc12 [GW482059],%Inh,FLT1,21%
same,%Inh,FLT3-autoinhibited,9%
same,%Inh,FLT3,1%
same,%Inh,FLT4,10%
same,%Inh,FRK,9%
same,%Inh,FYN,20%
same,%Inh,GAK,0%
same,%Inh,"GCN2(Kin.Dom.2,S808G)",0%
same,%Inh,GRK1,0%
same,%Inh,GRK2,14%
same,%Inh,GRK3,0%
same,%Inh,GRK4,21%
same,%Inh,GRK7,0%
same,%Inh,GSK3A,19%
same,%Inh,GSK3B,0%
same,%Inh,HASPIN,3%
same,%Inh,HCK,10%
same,%Inh,HIPK1,0%
same,%Inh,HIPK2,31%
same,%Inh,HIPK3,0%
CN1c2ccc(-c3ccc(C(N)=O)cc3)cc2-c2[nH]ncc2S1(=O)=O,%Inh,FLT1,5%
same,%Inh,FLT3-autoinhibited,27%
same,%Inh,FLT3,31%
same,%Inh,FLT4,0%
same,%Inh,FRK,0%
same,%Inh,FYN,3%
same,%Inh,GAK,6%
same,%Inh,"GCN2(Kin.Dom.2,S808G)",33%
same,%Inh,GRK1,1%
same,%Inh,GRK2,0%
same,%Inh,GRK3,0%
same,%Inh,GRK4,0%
same,%Inh,GRK7,0%
same,%Inh,GSK3A,25%
same,%Inh,GSK3B,13%
same,%Inh,HASPIN,28%
same,%Inh,HCK,0%
same,%Inh,HIPK1,41%
same,%Inh,HIPK2,23%
same,%Inh,HIPK3,19%
Fc1ccc(-c2nn3cccc(F)c3c2-c2ccncc2)cc1 [GW475620],%Inh,FLT1,27%
same,%Inh,FLT3-autoinhibited,2%
same,%Inh,FLT3,0%
same,%Inh,FLT4,25%
same,%Inh,FRK,14%
same,%Inh,FYN,16%
same,%Inh,GAK,65%
same,%Inh,"GCN2(Kin.Dom.2,S808G)",0%
same,%Inh,GRK1,0%
same,%Inh,GRK2,6%
same,%Inh,GRK3,0%
same,%Inh,GRK4,26%
same,%Inh,GRK7,0%
same,%Inh,GSK3A,0%
same,%Inh,GSK3B,11%
same,%Inh,HASPIN,5%
same,%Inh,HCK,15%
same,%Inh,HIPK1,0%
same,%Inh,HIPK2,0%
same,%Inh,HIPK3,4%
Cn1cncc1C(=O)NC1CCN(c2ccnc(Nc3ccc(F)cc3)n2)C1 (centres unmarked) [GSK1379717],%Inh,FLT1,12%
same,%Inh,FLT3-autoinhibited,1%
same,%Inh,FLT3,0%
same,%Inh,FLT4,99.1%
same,%Inh,FRK,0%
same,%Inh,FYN,42%
same,%Inh,GAK,0%
same,%Inh,"GCN2(Kin.Dom.2,S808G)",0%
same,%Inh,GRK1,18%
same,%Inh,GRK2,0%
same,%Inh,GRK3,0%
same,%Inh,GRK4,0%
same,%Inh,GRK7,0%
same,%Inh,GSK3A,12%
same,%Inh,GSK3B,8%
same,%Inh,HASPIN,0%
same,%Inh,HCK,0%
same,%Inh,HIPK1,0%
same,%Inh,HIPK2,0%
same,%Inh,HIPK3,3%
CC(=O)c1c(C)c2cnc(Nc3ccn(C)n3)nc2n(C2CCCC2)c1=O,%Inh,FLT1,4%
same,%Inh,FLT3-autoinhibited,2%
same,%Inh,FLT3,0%
same,%Inh,FLT4,0%
same,%Inh,FRK,28%
same,%Inh,FYN,0%
same,%Inh,GAK,0%
same,%Inh,"GCN2(Kin.Dom.2,S808G)",36%
same,%Inh,GRK1,0%
same,%Inh,GRK2,17%
same,%Inh,GRK3,17%
same,%Inh,GRK4,0%
same,%Inh,GRK7,0%
same,%Inh,GSK3A,12%
same,%Inh,GSK3B,0%
same,%Inh,HASPIN,0%
same,%Inh,HCK,29%
same,%Inh,HIPK1,14%
same,%Inh,HIPK2,31%
same,%Inh,HIPK3,13%
CC[C@@H]1CO[C@H](C(=O)Nc2ccccc2)CN1c1cc(-c2ccc3c(N)n[nH]c3c2)nc(NC)n1 [GSK2376236],%Inh,FLT1,28%
same,%Inh,FLT3-autoinhibited,0%
same,%Inh,FLT3,0%
same,%Inh,FLT4,20%
same,%Inh,FRK,0%
same,%Inh,FYN,39%
same,%Inh,GAK,26%
same,%Inh,"GCN2(Kin.Dom.2,S808G)",0%
same,%Inh,GRK1,0%
same,%Inh,GRK2,0%
same,%Inh,GRK3,0%
same,%Inh,GRK4,0%
same,%Inh,GRK7,0%
same,%Inh,GSK3A,12%
same,%Inh,GSK3B,17%
same,%Inh,HASPIN,0%
same,%Inh,HCK,0%
same,%Inh,HIPK1,9%
same,%Inh,HIPK2,0%
same,%Inh,HIPK3,4%
CNC(=O)c1ccc(C)c(-n2c(C)cc(OCc3ccc(F)cc3F)c(Br)c2=O)c1,%Inh,FLT1,2%
same,%Inh,FLT3-autoinhibited,0%
same,%Inh,FLT3,0%
same,%Inh,FLT4,0%
same,%Inh,FRK,0%
same,%Inh,FYN,0%
same,%Inh,GAK,0%
same,%Inh,"GCN2(Kin.Dom.2,S808G)",0%
same,%Inh,GRK1,0%
same,%Inh,GRK2,4%
same,%Inh,GRK3,0%
same,%Inh,GRK4,2%
same,%Inh,GRK7,0%
same,%Inh,GSK3A,0%
same,%Inh,GSK3B,0%
same,%Inh,HASPIN,18%
same,%Inh,HCK,0%
same,%Inh,HIPK1,0%
same,%Inh,HIPK2,0%
same,%Inh,HIPK3,0%
Cc1ccc(-c2nc(Nc3ccncc3)c3ccccc3n2)s1 [GSK189015],%Inh,FLT1,39%
same,%Inh,FLT3-autoinhibited,17%
same,%Inh,FLT3,23%
same,%Inh,FLT4,10%
same,%Inh,FRK,7%
same,%Inh,FYN,0%
same,%Inh,GAK,53%
same,%Inh,"GCN2(Kin.Dom.2,S808G)",13%
same,%Inh,GRK1,9%
same,%Inh,GRK2,1%
same,%Inh,GRK3,0%
same,%Inh,GRK4,13%
same,%Inh,GRK7,0%
same,%Inh,GSK3A,18%
same,%Inh,GSK3B,28%
same,%Inh,HASPIN,54%
same,%Inh,HCK,10%
same,%Inh,HIPK1,0%
same,%Inh,HIPK2,0%
same,%Inh,HIPK3,41%
